We go through 43 compounds from PubChem BioAssay (Tox21).

Test [1] has as its target Acetylcholinesterase (Homo sapiens) (UniProt P22303). The test can be described thus: Acetylcholinesterase (AChE) small molecule antagonists: colormetric cell-based qHTS assay (AID 1347395). Also: nearly all actives have a fitted effect of over 30% in size. Also: potency is read from the fitted curve at half-maximal effect. A digest of the protocol:
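Endogenous AChE of human neuroblastoma SH-SY5Y cells was measured with an Ellman-type DTNB/acetylthiocholine mix. Compound pretreatment lasted 30 min at 37 C; substrate reaction ran 90 min at 37 C.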
In general terms: qHTS replaces the single test concentration by a dilution series.

The target is the same in test [2]. Kind of test: Acetylcholinesterase (AChE) small molecule antagonists: enzyme-based qHTS assay (AID 1347397). Also: nearly all actives have a fitted effect of over 55% in size. Also: potency is read from the fitted curve at half-maximal effect. The settings on record: Potency: AChE enzyme activity inhibition; outcome: AChE enzyme activity inhibition. A digest of the protocol: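 In this quantitative HTS, compounds from the Tox21 10K collection were preincubated 30 min at ambient temperature with recombinant human AChE dispensed at 50 mU/mL. Hydrolysis of acetylthiocholine was then followed for 10 min by DTNB colour development.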

For test [3] the target is unchanged. The test can be described thus: Acetylcholinesterase (AChE) small molecule antagonists: fluorescence cell-based qHTS assay (AID 1347398). Also: nearly all actives have a fitted effect of over 50% in size. Also: potency is read from the fitted curve at half-maximal effect. The settings on record: Potency: AChE activity; outcome: AChE activity. A digest of the protocol: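 Cells (SH-SY5Y) attached overnight, were dosed with compound or DMSO vehicle for 30 min at 37 C, and then incubated 40 min at room temperature with acetylthiocholine and Thiolite Green; green fluorescence indexed AChE activity.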

For test [4] the target is unchanged. The test can be described thus: Acetylcholinesterase (AChE) small molecule antagonists: enzyme-based qHTS assay with human liver microsomes (AID 1347399). Also: nearly all actives have a fitted effect of over 60% in size. The settings on record: Potency: qHTS inhibition; outcome: qHTS inhibition. In a few lines:
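Recombinant human AChE (50 mU/mL in the enzyme mix) and human liver microsomes (0.25 mg/mL final) were preincubated with compound and NADPH (0.25 mg/mL final) for 30 min at 37 C. Acetylthiocholine/DTNB was then added; thiocholine was read colorimetrically after 10 min at room temperature.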

Records with an inconclusive call do not appear. Some structures have more than one record in an assay (separate samples or runs), and their calls can disagree. Activity calls are given as the source filed them. Calls follow the shape of the full dose curve.
% is scaled to controls: 0 for no effect and ±100 for the full control effect.

Sequence of Acetylcholinesterase (Homo sapiens) (P22303 whole entry, looked up): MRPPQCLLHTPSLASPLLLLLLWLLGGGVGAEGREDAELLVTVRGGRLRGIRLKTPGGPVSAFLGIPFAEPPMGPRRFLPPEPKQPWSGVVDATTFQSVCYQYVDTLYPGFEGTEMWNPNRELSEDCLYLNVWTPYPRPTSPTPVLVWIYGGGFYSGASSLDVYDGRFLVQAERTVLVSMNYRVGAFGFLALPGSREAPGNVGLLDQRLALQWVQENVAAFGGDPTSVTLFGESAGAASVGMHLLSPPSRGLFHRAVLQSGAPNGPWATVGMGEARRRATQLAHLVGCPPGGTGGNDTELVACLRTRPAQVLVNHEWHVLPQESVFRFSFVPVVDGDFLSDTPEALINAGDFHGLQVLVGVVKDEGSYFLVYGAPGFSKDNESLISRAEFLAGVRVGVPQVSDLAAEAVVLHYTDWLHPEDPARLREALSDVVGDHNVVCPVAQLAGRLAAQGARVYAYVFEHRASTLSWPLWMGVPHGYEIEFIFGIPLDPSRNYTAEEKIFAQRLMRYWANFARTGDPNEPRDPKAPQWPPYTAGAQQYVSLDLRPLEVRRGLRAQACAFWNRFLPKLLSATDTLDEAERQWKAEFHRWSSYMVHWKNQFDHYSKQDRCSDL

Turning to `CC(=O)NCCCS(=O)(=O)O`, the Potency result in test [1], in test [2] and in test [3] was “inactive” each time.

As to `C/C(=C(/OCCOc1ccc(Cl)cc1)c1ccc(Cl)cc1Cl)n1ccnc1`, the Potency entry in test [1], in test [2] and in test [3] was “inactive” in each case.

Turning to `c1coc(CNc2ncnc3nc[nH]c23)c1`, the Potency entry in test [1], in test [2] and in test [3] was “inactive” each time.

In the case of `CC(C)c1nnc2ccc(-c3ocnc3-c3cc(F)ccc3F)cn12`, the Potency result in test [1], in test [2] and in test [3] was “inactive” in each case.

`CN(C)C(=O)C(CCN1CCC(O)(c2ccc(Cl)cc2)CC1)(c1ccccc1)c1ccccc1`: the Potency entry in test [1], in test [2] and in test [3] was “inactive” throughout.

On to `O=C1CCCC1`, for which the Potency entry in test [1], in test [2] and in test [3] was “inactive” each time.

Regarding `CC(C)(C)CC(C)(C)N`, the Potency result in test [1], in test [2] and in test [3] was “inactive” throughout.

As to `O=C(Cl)c1ccccc1[N+](=O)[O-]`, the Potency entry in test [1], in test [2] and in test [3] was “inactive” in each case.

Take `CCN(C(=O)c1cc(C)cc(OC[C@H](C)Nc2ccncc2)c1)C(C)C`: the Potency was 12.5 µM (active) in test [1], 22.2 µM (active) in test [2] and 6.26 µM (active) in test [3].

Take `CN(C)C(=O)C1(N2CCCCC2)CCN(CC[C@@]2(c3ccc(Cl)c(Cl)c3)CN(C(=O)c3ccccc3)CCO2)CC1`: the Potency is 33.2 µM (active) in test [1], 16.7 µM (active) in test [2] and 4.69 µM (active) in test [3].

For the compound `COc1ccc(OC)cc1`, the Potency result in test [1], in test [2] and in test [3] was “inactive” in each case.

With `COc1cc(NS(=O)(=O)c2ccc(N)cc2)nc(OC)n1`, the Potency result in test [1], in test [2] and in test [3] was “inactive” throughout.

Consider `C1COC(NC(C2CC2)C2CC2)=N1`, for which the Potency entry in test [1], in test [2] and in test [3] was “inactive” in each case.

For the compound `C=C(C)[C@@H]1CCC2=CC(=O)C[C@@H](C)[C@]2(C)C1`, the Potency entry in test [1], in test [2] and in test [3] was “inactive” in each case.

On to `CC(C(=O)O)c1cccc(C(=O)c2ccccc2)c1` (stereo not drawn), for which the Potency result in test [1], in test [2] and in test [3] was “inactive” throughout.

In the case of `C[C@]12CCC(=O)C=C1C=C[C@@H]1[C@@H]2CC[C@@]2(C)[C@H]1CC[C@@]21CCC(=O)O1`, the Potency entry in test [1], in test [2] and in test [3] was “inactive” throughout.

For `CC1=C(O)C(=O)CO1`, the Potency result in test [1], in test [2] and in test [3] was “inactive” in each case.

In the case of `COc1cc(Cc2cnc(N)nc2N)cc(OC)c1OC`, the Potency result in test [1], in test [2] and in test [3] was “inactive” in each case.

On to `CC(C)(C#N)Nc1nc(Cl)nc(NC2CC2)n1`, for which the Potency entry in test [1], in test [2] and in test [3] was “inactive” each time.

With `CCN[C@@H]1C[C@H](N)[C@@H](OC2OC(CN)=CCC2N)[C@H](O)[C@H]1O[C@H]1OC[C@](C)(O)[C@H](NC)[C@H]1O` (stereo partly drawn), in test [1], the activity, negative = inhibition was 0.264% [at 0.435 µM] (inactive). In addition, the activity change, negative = inhibition in test [2] was 0.139% [at 0.435 µM] (inactive); in test [3], 7.61% [at 0.439 µM] (inactive).

`CCOC(=O)c1c(N)sc2c1CCN(Cc1ccccc1)C2`: the results for the Potency in test [1], in test [2] and in test [3] were 12.3 µM (active), 24.5 µM (active) and 12.3 µM (active), respectively.

For the compound `CCCCCCCCCO`, the Potency entry in test [1], in test [2] and in test [3] was “inactive” throughout.

Turning to `CCCC(=O)c1cc(O)c(O)cc1O`, the Potency entry in test [1], in test [2] and in test [3] was “inactive” each time.

Regarding `CN(C)CCCN1c2ccccc2Sc2ccc(C(F)(F)F)cc21`, the Potency result in test [1], in test [2] and in test [3] was “inactive” in each case.

For `CC(C)OC=O`, the Potency entry in test [1], in test [2] and in test [3] was “inactive” throughout.

`CCCc1cc(C(N)=S)ccn1`: the Potency result in test [1], in test [2] and in test [3] was “inactive” each time.

As to `CC(C)c1ccc2c(C(C)C)cc(C(C)C)c(S(=O)(=O)O)c2c1`, the Potency entry in test [1], in test [2] and in test [3] was “inactive” throughout.

For the compound `O=C(O)CCc1nc(-c2ccccc2)c(-c2ccccc2)o1`, the Potency result in test [1], in test [2] and in test [3] was “inactive” each time.

Turning to `CCCCOC(=O)CC(CC(=O)OCCCC)(OC(C)=O)C(=O)OCCCC`, the Potency result in test [1], in test [2] and in test [3] was “inactive” throughout.

Take `CNC(=S)N(C)C`: in test [1], the Potency entry was “inactive”. In addition, the Potency in test [2] was 63.9 µM (active) and inactive; in test [3], 32 µM (active) and inactive.

Take `O=C1CN(/N=C/c2ccc([N+](=O)[O-])o2)C(=O)N1`: the Potency entry in test [1], in test [2] and in test [3] was “inactive” in each case.

With `O=C(COc1ccc(Cl)cc1)N1CCN(Cc2ccc3c(c2)OCO3)CC1`, the Potency entry in test [1], in test [2] and in test [3] was “inactive” throughout.

In the case of `CC(C)COC(=O)/C=C/c1ccccc1`, the Potency entry in test [1], in test [2] and in test [3] was “inactive” each time.

Regarding `CC1(C)[C@H](C(=O)O)N2C(=O)C[C@H]2S1(=O)=O`, the Potency entry in test [1], in test [2] and in test [3] was “inactive” in each case.

Consider `Cc1onc(-c2ccccc2Cl)c1C(=O)N[C@@H]1C(=O)N2[C@@H]1SC(C)(C)[C@@H]2C(=O)O`, for which the Potency result in test [1], in test [2] and in test [3] was “inactive” each time.

As to `CC1=NN(c2cc(S(=O)(=O)O)ccc2Cl)C(=O)C1N=Nc1ccccc1` (stereo not drawn), the Potency result in test [1], in test [2] and in test [3] was “inactive” each time.

Take `O=C1c2ccccc2C(=O)N1CCc1noc(-c2ccc(CN3CCCCCC3)s2)n1`: the Potency was 6.51 µM (active) in test [1], 23.1 µM (active) in test [2] and 3.26 µM (active) in test [3].

For `Cc1ccc2ccc(Cl)cc2n1`, the Potency entry in test [1], in test [2] and in test [3] was “inactive” each time.

With `COc1cc(NCc2ccc3nc(N)nc(N)c3c2C)cc(OC)c1OC`, the values for the Potency in test [1], in test [2] and in test [3] were 8.71 µM (active), 30.9 µM (active) and 3.09 µM (active), respectively.

Turning to `CCC(=O)OC`, the Potency entry in test [1], in test [2], in test [3] and in test [4] was “inactive” throughout.

As for `O=C1CCCCCCCCCCCCCC1`, the Potency entry in test [1], in test [2], in test [3] and in test [4] was “inactive” in each case.

As for `O=S(=O)(O)c1ccc2nc(-c3ccccc3)[nH]c2c1`, the Potency entry in test [1], in test [2], in test [3] and in test [4] was “inactive” each time.

Consider `O=S1(=O)CCCO1`, for which the Potency result in test [1], in test [2], in test [3] and in test [4] was “inactive” each time.
